# In the library only some 3% were active in any assay of this set; here they are far more common.
# ALOX12 inh: ALOX12 (human) lipoxygenase inhibition; P18054; purified 12hLO, xylenol orange hydroperoxide absorbance; Potency, µM (series often up to 108 µM), for inactives: at the highest dose activity change, negative = inhibition, hits mostly inhibitors; hit rate 1.1% among 580,000
#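 Purified human 12hLO (150 nM final) in 25 mM Hepes, 0.01% Triton X-100, pH 7.0 was preincubated 15 min at room temperature with compound. Then 40 uM arachidonic acid was added, 30 min. Hydroperoxide was read by Fe-XO absorbance ratio 573/405 nm.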
# PLK1 PBD inh: inhibitors of human PLK1 polo-box domain binding | P53350 | Plk1 PBD binding of FITC phosphopeptide, fluorescence polarization | Potency, µM, for the others: max response, negative = inhibition, hits mostly inhibitors | hit rate 2.8% among 360,000; also: series mostly up to about 57 µM; nearly all actives have a fitted effect of over 65% in size
# GCN5L2 inh: GCN5L2 (KAT2A) acetyltransferase inhibition. GCN5L2 HAT assay, ThioGlo1 CoA-SH fluorescence. Potency, µM (top dose mostly 58.9 µM), for inactives: at the top dose activity change, negative = inhibition, hits mostly inhibitors. hit rate 0.21% among 390,000. AID 504327
#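 Fluorescence readout, Ex340nm/Em540nm: ThioGlo1 (50uM final) reacts with free CoA thiol released as 20nM GCN5L2 acetylates H3(1-25) peptide (75uM) using acetyl-CoA (70uM). Compound and enzyme sat 15 min beforehand; 20 min room-temperature reaction.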
# VDR inhibitor: vitamin D3 receptor (human) inhibition; P11473; VDR-SRC2-3 peptide fluorescence polarization, 2 h; Potency, µM, for the others: max response, negative = inhibition, usual class: inhibitors; hit rate 0.93% among 400,000; AID 504847
#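 Measured by FP: displacement of SRC2-3 coactivator peptide from VDR by library compounds, following a two-hour ambient incubation.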
# The depositor's hits bear a star; ? = inconclusive; / = no result given; [ ] = remark or other dose. Calls follow the shape of the dose curve; as a rule, active = well fitted curve in the direction sought with a large enough effect; inconclusive = small, poorly fitted or top-dose-only effect, or another doubt; inactive = no such curve, though single readings can be large; an effect the other way counts as inactive or inconclusive. % is scaled to controls: 0 for no effect and ±100 for the full control effect; potency is read from the fitted curve at half-maximal effect.
SMILES,ALOX12 inh,PLK1 PBD inh,GCN5L2 inh,VDR inhibitor
O=C(COC(=O)C(Cc1ccccc1)NC(=O)c1ccc(Cl)cc1)c1ccc(Cl)cc1 (stereo unspecified),-12%,11µM*,-7%,-4%
CCc1c(C)sc(NC(=O)c2cc(-c3ccc(O)cc3)on2)c1C#N,-14%,19µM*,1%,?
COc1ccc(OC)c(NC(=O)CSc2nnc(CNC(=O)c3ccco3)o2)c1,0%[57.4 µM],30µM*,2%,4%
Cn1ncc2c(N3CCN(S(N)(=O)=O)CC3)nc(C3CCCC3)nc21,11%,/,/,/
C=CCNC(=S)N/N=C1/CCC=C1CCCCC,35µM*,/,/,/
O=Cc1cc(Br)cc(Cl)c1O,45µM*,/,/,/
COc1cc(/C=C/C(=O)N2C(=O)c3cccc(N)c3C2=O)cc(OC)c1OC,2%,-23%,?,41%
O=C(CSc1nnc(C2CCCCC2)n1Cc1ccccc1)NCc1ccco1,0%,27µM*,0%,?
CC(=O)Nc1ccc2c(=O)n(-c3ccccc3)sc2c1,1µM*,2.4µM*,/,/
CCOCCn1c(-n2nc(C)cc2C)nc2c1c(=O)n(CC)c(=O)n2C,0%,/,/,/
Cc1ccc(S(=O)(=O)N2CCC3(CC2)SCC(=O)N3Cc2ccco2)cc1,14µM*,/,/,/
COC(=O)c1nc(NC(=O)c2ccc(Br)cc2)n[nH]1,?,24µM*,/,-4%
O=C1Oc2ccccc2C(=O)C1C(CC(O)c1ccc(-c2ccc(Br)cc2)cc1)c1ccccc1 (stereo unspecified),/,/,22µM*,32µM*
Cc1oc(-c2cccc(Cl)c2)nc1CN1CCN(C(=O)c2ccco2)CC1,35µM*,/,/,/
COc1ccc(C2N(C(=O)CN3CCOCC3)CCCN2S(=O)(=O)c2ccc(C)cc2)cc1 (stereo unspecified),-10%,/,/,/
N#Cc1cccc2c1-c1ccccc1/C2=N/NC(N)=S,/,-11%,21%,-10%
Cc1cccc(NC(=S)Nc2ccc(Oc3ccccc3)cc2)n1,10µM*,-12%,6%,9%
Cc1cc(C)c2nc(NC(=O)c3ccc(S(=O)(=O)N4CCCC4)cc3)sc2c1,?,/,-7%,-3%
O=c1[nH]c2sc3c(c2c2nc(-c4ccc(O)cc4)nn12)CCC3,-18%,/,/,/
COc1cccc2cc(-c3cc(=O)oc4ccc(C(C)C)cc34)oc12,-3%,/,/,/
Cc1ccc(S(=O)(=O)NN=Cc2c(O)ccc3ccccc23)cc1,-20%,-13%,/,/
O=C(Nc1nc2ccc(F)cc2s1)c1nc(S(=O)(=O)Cc2ccccc2F)ncc1Cl,-20%,/,-22%,?
COc1cc(/C=C2\C(=N)N3N=C(S(C)(=O)=O)SC3=NC2=O)ccc1OCCOc1ccc(C)cc1,?,?,4%,8%
CCCCNC(=S)NCc1ccc2[nH]c(C)cc2c1,?,3%,0%,-1%
CCOc1ccc(N2C(=O)C3Sc4[nH]c(=O)sc4C(/C=C/c4ccccc4)C3C2=O)cc1 (stereo unspecified),?,?,-24%,?
SMILES,ALOX12 inh,PLK1 PBD inh,GCN5L2 inh,VDR inhibitor
CCCCCCCC1=CC2=C(Cl)C(=O)C(C)(OC(C)=O)C(=O)C2=CN1C (stereo unspecified),/,/,/,71µM*
CNC(=S)N(Cc1ccc(OC)cc1)Cc1cc2ccc(C)cc2[nH]c1=O,-12%,24µM*,1%,3%
O=C(O)c1cccc(N/N=C/c2cc(Br)cc(Br)c2O)c1,45µM*,24µM*,-10%,-26%
Fc1ccc(-c2nn3c(C4COc5ccccc5O4)nnc3s2)cc1 (stereo unspecified),?,21µM*,-1%,?
CN(C)C[C@@H]1CN(c2ccncn2)C[C@H]1NC(=O)c1cnco1,-4%,/,/,/
O=C(Nc1cccc([N+](=O)[O-])c1)Nc1ccc2c(c1)CCC2,-19%,-4%,1%,1%
CN(C)C(=O)COc1ccccc1-c1nc(-c2ccccc2)no1,36%,/,/,/
S=C(NCC1CCCO1)Nc1ccc(Cl)c(Cl)c1 (stereo unspecified),?,12µM*,-5%,?
CN(C)C(=C(C#N)C#N)N1CCN(c2ccc(Cl)c(Cl)c2)CC1,-25%,1%,?,-18%
O=C(c1ccccc1)N1CCN(Cc2ccccc2)CC1,?,-2%,1%,-5%
O=C(Nc1cc(C(F)(F)F)ccc1Cl)c1nn(-c2cccc(Cl)c2)ccc1=O,15%,/,/,/
O=C(CN1C2=NCCCN2c2ccccc21)c1cccc(Br)c1,26%,24µM*,1%,?
COc1ccc(NC(=O)CCS(=O)(=O)c2nc(-c3ccc4c(c3)OCO4)cc(C(F)(F)F)n2)cc1,-24%,/,-3%,?
O=C(NCC1CCCO1)c1ccc2c(c1)N(Cc1ccccc1)C(=O)CS2=O (stereo unspecified),-2%[57.4 µM],7.5µM*,0%,?
COc1ccc(Cc2nnc(NS(=O)(=O)c3ccc([N+](=O)[O-])cc3)s2)cc1,?,30µM*,-8%,-3%
CCNC(=O)c1ccc(CSc2ccc(Cl)cc2)cc1,3%,27µM*,-1%,-17%
COc1cc2c(cc1OC)C(c1cc(Br)ccc1F)N(C(=O)CCl)CC2 (stereo unspecified),16µM*,-19%,-2%,?

# Screens deposited in PubChem by National Center for Advancing Translational Sciences (NCATS).
